Assay results taken from PubChem BioAssay (NCATS).
Results filed as inconclusive are left out. Entries that show only a call come without a potency. Unmarked numbers belong to inactive results. Calls of active or inactive are those of the source. The call rests on the fitted dose curve; in most records, active means well fitted curve in the direction sought with a large enough effect; inconclusive means small, poorly fitted or top-dose-only effect, or another doubt; inactive means no such curve, though single readings can be large; an effect the other way counts as inactive or inconclusive.

What was measured:
[1] = target: Cellular tumor antigen p53 (Homo sapiens) (UniProt P04637); experiment: Primary qHTS for small molecule compounds that upregulate eGFP-tagged delta133p53alpha (in N-terminal) cells. (AID 2060322); conditions: NCI-H358 eGFP-delta133p53alpha fluorescence, 24 h; activation: stronger effect = higher value; further: nearly all actives have a fitted effect of over 75% in size; further: potency means the concentration at half of the fitted maximal effect; on activation: series mostly up to about 56 µM
In short: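 NCI-H358 cells pre-induced 24 h with 10 ng/ml doxycycline to express N-terminal eGFP-delta133p53alpha, then dosed 24 h at 37C without doxycycline; fixed, Hoechst-stained, GFP intensity by laser scanning cytometry, normalized to DMSO (0%) and 57.5 uM 5-azacytidine (100%).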

[2] = target: Aldehyde dehydrogenase, mitochondrial (Homo sapiens) (UniProt P05091); experiment: qHTS for Inhibitors of the Aldehyde Dehydrogenase Family (ALDH2) Primary screen (AID 2061308); further: nearly all actives have a fitted effect of over 55% in size
[3] = target: Retinaldehyde dehydrogenase 3 (Homo sapiens) (UniProt P47895); experiment: qHTS for Inhibitors of the Aldehyde Dehydrogenase Family (ALDH1A3) Primary screen (AID 2061315)

Sequence of Cellular tumor antigen p53 (Homo sapiens) (P04637 whole entry, looked up): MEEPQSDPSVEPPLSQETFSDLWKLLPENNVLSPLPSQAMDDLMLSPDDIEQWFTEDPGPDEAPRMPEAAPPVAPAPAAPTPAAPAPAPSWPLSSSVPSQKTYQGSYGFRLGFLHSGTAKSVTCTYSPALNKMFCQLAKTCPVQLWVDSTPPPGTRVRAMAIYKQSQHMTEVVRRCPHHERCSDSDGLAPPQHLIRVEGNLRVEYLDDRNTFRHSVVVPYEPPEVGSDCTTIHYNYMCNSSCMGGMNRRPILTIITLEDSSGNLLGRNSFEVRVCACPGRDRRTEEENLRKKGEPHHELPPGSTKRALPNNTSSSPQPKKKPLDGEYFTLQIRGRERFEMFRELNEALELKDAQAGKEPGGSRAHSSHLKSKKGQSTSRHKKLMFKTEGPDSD

Row | Compound | activation [1] | Potency [2] | Potency [3] | Potency [1]
1 | C[C@H]1CC[C@H]2[C@@H](C=C[C@@](C)(O)[C@]2(C)C(=O)CCO)C1 | -9.16% | inactive | inactive | 
2 | CCC(C)C(=O)O[C@H]1[C@@H](OC(=O)c2ccoc2)C[C@](C)(O)[C@]23OC(C)(C)[C@H](C[C@H](OC(=O)c4ccoc4)[C@]12COC(C)=O)[C@H]3OC(C)=O (stereo not given in full) | 17.6% | inactive | inactive | 
3 | COc1ccc(-n2c(=O)[nH]c3cc(C(=O)NCc4ccc(Cl)cc4)sc3c2=O)nc1OC | -16.1% | inactive | inactive | 
4 | C/C(CO)=C1/CCC23COC(C2)C(O)(C(=O)O)CCC13 (stereo not given) | 0% | inactive | inactive | 
5 | CC(=O)OC(C)(C)/C=C/C(=O)C(C)(O)C1C(O)CC2(C)C3CC=C(C(C)(C)C(=O)O)C(CC(=O)O)C3(C)C(=O)CC12C (stereo not given) | -3.82% | inactive | inactive | 
6 | O=C(C[C@@H]1C(C(=O)O)=CO[C@@H](O[C@@H]2O[C@H](CO)[C@@H](O)[C@H](O)[C@H]2O)/C1=C\CO)OCCc1ccc(O)cc1 | 1.53% | inactive | inactive | 
7 | COc1cc(O)cc(C)c1C(=O)O[C@H]1[C@@H](O)[C@@H](n2ccc(=O)[nH]c2=O)O[C@@H]1CO | -9.16% | inactive | inactive | 
8 | OCc1ccc(O[C@@H]2O[C@H](CO)[C@@H](O)[C@H](O)[C@H]2O)cc1 | 2.68% | inactive | inactive | 
9 | N#Cc1c[nH]c2c(C(=O)N3CCN(CCc4ccc(F)cc4)CC3)cccc12 | -18.8% | inactive | inactive | 
10 | CC#CCn1c(N2CCCC(N)C2)nc2c1c(=O)n(Cc1nc(C)c3ccccc3n1)c(=O)n2C (stereo not given) | 5.67% | inactive | inactive | 
11 | Nc1c(Br)cc(Br)cc1CNC1CCC(O)CC1 (stereo not given) | 29.7% | inactive | inactive | 
12 | OC[C@H]1O[C@@H](OCCc2ccccc2)[C@H](O[C@@H]2OC[C@@H](O)[C@H](O)[C@H]2O)[C@@H](O)[C@@H]1O | -11.5% | inactive | inactive | 
13 | O=C(O)CC1CC(c2ccccc2)=NO1 (stereo not given) | 16.3% | inactive | inactive | 
14 | C=C1C(=O)O[C@@H]2C[C@@]3(C)CCC[C@H](C)C3=C[C@H]12 |  | inactive | inactive | 19 µM (active)
15 | CC1CCC2(NC1)OC1C(O)C3C4CCC5CC(O[C@@H]6O[C@H](CO)[C@@H](O)[C@H](O)[C@H]6O[C@@H]6O[C@@H](C)[C@H](O)[C@@H](O)[C@H]6O)CCC5(C)C4CCC3(C)C1C2C (stereo not given in full) | -15.3% | inactive | inactive | 
16 | C[C@@H]1C(=O)O[C@H](C)[C@H]1C[C@@H](O)[C@](C)(O)[C@H]1CC[C@@]2(O)C3=CC(=O)[C@@H]4C[C@@H](O)[C@@H](O)C[C@]4(C)C3CC[C@]12C (stereo not given in full) | -5.36% | inactive | inactive | 
17 | C[C@]1(O)CC[C@@H]2C(C(=O)O)=CO[C@@H](O[C@@H]3O[C@H](COC(=O)/C=C/c4ccc(O)c(O)c4)[C@@H](O)[C@H](O)[C@H]3O)[C@@H]21 | 0% | inactive | inactive | 
18 | Cc1ccc(C)c(S(=O)(=O)n2cnc3ccccc32)c1 | 1% | inactive | inactive | 
19 | CC(CCO)CCC1C2(C)CCCC(C)(C)C2CC[C@@]1(C)O (stereo not given in full) | 18.3% | inactive | inactive | 
20 | CCC(C)/C=C(C)/C=C/C1=CC2=C(Cl)C(=O)C(C)(OC(C)=O)C(=O)C2=CN1CCCCC(N)C(=O)O (stereo not given) | -16.8% | inactive | inactive | 
